Results reported in PubChem BioAssay (Tox21).
Records with an inconclusive call do not appear. Values without a mark were called inactive. The source made the active and inactive calls. Calls come from the whole dose curve; as a rule, active = well fitted cell-killing curve with a large enough effect in the repeat runs; inconclusive = weak or mixed curves, or effect the other way; inactive = flat fitted curve, though single readings scatter.

Assay: qHTS assay to identify small molecule agonists of the androgen receptor (AR) signaling pathway in the presence of an antagonist - cell viability counter screen (AID 1259379); note: nearly all actives have a fitted effect of over 25% in size
Details: MDA-kb2 viability, CellTiter-Fluor, 16 h; series mostly up to 92.4 µM; activity change, negative = cytotoxicity: at the top concentration
Description: National Center for Advancing Translational Sciences [NCATS]
NIH Chemical Genomics Center [NCGC]
U.S. Environmental Protection Agency [EPA]
National Institutes of Environmental Health Sciences [NIEHS]
National Toxicology Program [NTP]
U.S. Food and Drug Administration [FDA]
Androgen receptor (AR) is an important member of nuclear receptor family. Its signaling plays a critical role in AR-dependent prostate cancer and other androgen related diseases. Considerable attention has been given in the past decades to develop methods to study and screen for the environmental chemicals that have the potential to interfere with metabolic homeostasis, reproduction, developmental and behavioral functions. Therefore AR binding assay for screening against androgen agonists and antagonists can be used to identify potential endocrine disruptors.
MDA-kb2 cells (from ATCC, deposited by Wilson et al.) are human breast carcinoma cells that were stably transfected with a luciferase reporter gene under control of the MMTV promoter that contains response elements for both androgen receptor (AR) and glucocorticoid receptor (GR). This particular screening for measuring luciferase reporter gene activity using MDA-kb2 cells against Tox21 10K library compounds is a confirmation study on agonist mode screening in the presence of AR-antagonist compound (Nilutamide) at 3.0uM final concentration. The cytotoxicity of the compounds was tested in parallel by measuring the cell viability using CellTiter-Fluor assay system (Promega, Madison, WI) in the same wells.
Tox21 Assay Protocol Summary:
MDA-kb2 cells (cells cultured without CO2) were dispensed at 3,000 cells/well in 4uL of culture medium into white wall/solid-bottom 1536-well plates (Corning Life Sciences, Corning, NY) using a Multidrop Combi (Thermo Fisher Scientific Inc., Waltham, MA) dispenser. The assay plates were incubated at 37C and 0% CO2 for 5hr. One uL of 3.0uM (final concentration) Nilutamide or assay buffer was added using two separate tips of Flying Reagent Dispenser (FRD, Aurora Discovery, San Diego, CA). Then 23nL of compounds dissolved in DMSO at 15 concentrations and positive controls were transferred to the assay plates using a Pintool station (Wako, San Diego, CA). The assay plates were incubated at 37C and 0% CO2 for 16 hr. After 15hr incubation at 37C, 1uL/well CellTiter-Fluor reagent (Promega Corporation) was added to each well of the assay plates using FRD. After 1hr incubation at 37C and 0% CO2, the fluorescence signal was measured using a ViewLux plate reader (PerkinElmer, Shelton, CT).
% is set by controls: 0 for no effect and ±100 for the full control effect; potency is the fitted concentration of half-maximal effect.

First: CC(CN)CCCN (stereo not given)
Second: CCCCC(CC)COCCCN (stereo not given)
The “activity change, negative = cytotoxicity” value of the first is higher: 0.366% for the first, -6.82% for the second.

First: CCCCCC/C=C/C=O
Second: CCCCCCCCCC(=O)OCC
The “activity change, negative = cytotoxicity” value of the first is higher: 4.99% for the first, 1.4% for the second.

First: O=S(=O)(O)c1ccc(O)c2ncccc12
Second: O=C(NS(=O)(=O)/C=C/c1cccs1)c1ccc(F)cc1Br
The “activity change, negative = cytotoxicity” value of the first is higher: 2.86% for the first, -6.16% for the second.

Compared with CC(C)c1ccccc1C(C)C, CCCc1ccccc1 is higher in “activity change, negative = cytotoxicity” value: -0.0117% for the first, 1.06% for the second.

Going from C#CCOC(=O)[C@@H](C)Oc1ccc(Oc2ncc(Cl)cc2F)cc1 to CCOc1ccc2[nH]cc(C(=O)NCc3ccccc3)c(=O)c2n1, the “activity change, negative = cytotoxicity” value falls from -0.285% to -6.48%.

Compared with CC(C)=CCCC(C)CC=O (stereo not given), CCCCCC(CO)CCC (stereo not given) is lower in “activity change, negative = cytotoxicity” value: -2.7% for the first, -7.14% for the second.

Compared with C[C@H](CCC(=O)O)[C@H]1CC[C@H]2[C@@H]3[C@H](O)C[C@@H]4C[C@H](O)CC[C@]4(C)[C@H]3CC[C@]12C, CCCCCCCCCCCCCCCC(=O)OC/C=C(C)/C=C/C=C(C)/C=C/C1=C(C)CCCC1(C)C is higher in “activity change, negative = cytotoxicity” value: -2.02% for the first, -0.236% for the second.

First: CCOC(=S)SSC(=S)OCC
Second: CC1=CC(=O)/C(=C(/C)O)C(=O)O1
The “activity change, negative = cytotoxicity” value of the first is lower: -0.739% for the first, -0.0167% for the second.

Going from Oc1ccc(Cc2ccccc2)cc1 to Nc1nc(CC(=O)O)cs1, the “activity change, negative = cytotoxicity” value rises from -2.02% to -1.76%.

First: O=C(O)/C=C/c1cnc[nH]1
Second: CCCCCOC(=O)COc1cc(N2C(=O)C3=C(CCCC3)C2=O)c(F)cc1Cl
The “activity change, negative = cytotoxicity” value of the first is higher: 2.02% for the first, 0.407% for the second.

With N#CCCNCCC#N the “activity change, negative = cytotoxicity” value was -1.7%.

Compared with CNS(=O)(=O)Cc1ccc2[nH]cc(CCN(C)C)c2c1, CN(C)CC[C@@H](c1ccc(Br)cc1)c1ccccn1 is lower in “activity change, negative = cytotoxicity” value: 0.429% [at 42.5 µM] for the first, -2.59% [at 42.5 µM] for the second.

Going from Nc1ccc(C(=O)N2CC3CC(CN(Cc4ccccc4)C3)C2)cc1 to O=C(O)Cn1c(C(=O)Nc2nc(-c3ccccc3Cl)cs2)cc2ccccc21, the “activity change, negative = cytotoxicity” value rises from 0.905% [at 42.5 µM] to 1.52% [at 42.5 µM].

Going from CN(C)CC/C=C1\c2ccccc2COc2ccccc21 to c1ccc(-c2nc[nH]c2-c2ccccc2)cc1, the “activity change, negative = cytotoxicity” value rises from -2.98% [at 42.5 µM] to 2.57% [at 42.5 µM].

First: NC1CCN(c2nc3c(cc2F)c(=O)c(C(=O)O)cn3-c2ccc(F)cc2F)C1 (stereo not given)
Second: O=C(O)c1cn(C2CC2)c2cc(Cl)c(F)cc2c1=O
The “activity change, negative = cytotoxicity” value of the first is lower: -1.13% [at 42.5 µM] for the first, 0.375% [at 42.5 µM] for the second.

Going from Cc1ccc(C(=O)C(C)CN2CCCCC2)cc1 (stereo not given) to CCN(CC)CCOC(=O)C1(c2ccccc2)CCCC1, the “activity change, negative = cytotoxicity” value rises from -8.13% [at 42.5 µM] to -0.303% [at 42.5 µM].

Compared with CN1CCN(C2=Nc3cc(Cl)ccc3Nc3ccccc32)CC1, Cc1c(Cn2ccnc2)c2ccccc2n1CCC(=O)O is higher in “activity change, negative = cytotoxicity” value: -2.19% [at 42.5 µM] for the first, 1.06% [at 42.5 µM] for the second.

Compared with Cn1c(NCCN(CCO)CCCc2ccc([N+](=O)[O-])cc2)cc(=O)n(C)c1=O, CCCCOc1cc(C(=O)OCCN(CC)CC)ccc1N is lower in “activity change, negative = cytotoxicity” value: 7.29% [at 42.5 µM] for the first, -1.24% [at 42.5 µM] for the second.

First: CCN1CCC[C@H]1CNC(=O)c1c(OC)ccc(Br)c1OC
Second: COc1ccc2[nH]c(S(=O)Cc3ncc(C)c(OC)c3C)nc2n1 (stereo not given)
The “activity change, negative = cytotoxicity” value of the first is lower: 0.971% [at 42.5 µM] for the first, 1.82% [at 42.5 µM] for the second.

First: C=CC[N+]1([C@H]2C[C@H]3[C@@H]4CC[C@H]5C[C@H](OC(C)=O)[C@@H](N6CCCCC6)C[C@]5(C)[C@H]4CC[C@]3(C)[C@H]2OC(=O)CC)CCCCC1
Second: CN(C)C/C=C(/c1ccc(Br)cc1)c1cccnc1
The “activity change, negative = cytotoxicity” value of the first is lower: -9.03% [at 42.5 µM] for the first, 1.22% [at 42.5 µM] for the second.

With Cc1nc2ccccc2n1Cc1ccc(Cl)cc1 the Potency was 4.22 µM (active).
